Measurements published in PMC4601081.

Legend:
Assay in all cases: cross-link between two proteins; cross-linking mass spectrometry
[1] = molecular target: 26S proteasome regulatory subunit RPN3 (UniProt P40016)
[2] = molecular target: Ubiquitin C-terminal hydrolase RPN11 (UniProt P43588)
[3] = molecular target: 26S proteasome regulatory subunit RPN7 (UniProt Q06103)
Chain of 26S proteasome regulatory subunit RPN7 (Q06103 whole entry): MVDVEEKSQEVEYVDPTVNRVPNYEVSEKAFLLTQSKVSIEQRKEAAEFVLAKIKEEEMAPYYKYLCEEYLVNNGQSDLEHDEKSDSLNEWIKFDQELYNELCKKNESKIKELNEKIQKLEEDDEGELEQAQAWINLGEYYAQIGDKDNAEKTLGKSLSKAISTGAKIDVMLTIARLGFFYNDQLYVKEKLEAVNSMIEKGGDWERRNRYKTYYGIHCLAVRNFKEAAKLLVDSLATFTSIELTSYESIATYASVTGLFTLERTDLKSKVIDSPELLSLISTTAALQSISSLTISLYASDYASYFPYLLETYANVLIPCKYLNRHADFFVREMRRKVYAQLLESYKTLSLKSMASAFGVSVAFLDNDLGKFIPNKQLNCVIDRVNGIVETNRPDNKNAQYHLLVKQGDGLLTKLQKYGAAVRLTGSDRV

Chain of Ubiquitin C-terminal hydrolase RPN11 (P43588 whole entry): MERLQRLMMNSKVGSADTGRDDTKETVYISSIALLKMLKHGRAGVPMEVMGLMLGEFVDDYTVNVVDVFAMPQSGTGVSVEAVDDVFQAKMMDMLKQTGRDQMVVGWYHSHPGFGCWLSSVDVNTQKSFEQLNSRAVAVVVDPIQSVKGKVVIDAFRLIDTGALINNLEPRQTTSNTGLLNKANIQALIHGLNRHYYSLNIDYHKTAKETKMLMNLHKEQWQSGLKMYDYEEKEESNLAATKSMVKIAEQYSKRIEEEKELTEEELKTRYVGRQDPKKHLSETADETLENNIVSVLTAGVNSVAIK
Chain of 26S proteasome regulatory subunit RPN3 (P40016 whole entry): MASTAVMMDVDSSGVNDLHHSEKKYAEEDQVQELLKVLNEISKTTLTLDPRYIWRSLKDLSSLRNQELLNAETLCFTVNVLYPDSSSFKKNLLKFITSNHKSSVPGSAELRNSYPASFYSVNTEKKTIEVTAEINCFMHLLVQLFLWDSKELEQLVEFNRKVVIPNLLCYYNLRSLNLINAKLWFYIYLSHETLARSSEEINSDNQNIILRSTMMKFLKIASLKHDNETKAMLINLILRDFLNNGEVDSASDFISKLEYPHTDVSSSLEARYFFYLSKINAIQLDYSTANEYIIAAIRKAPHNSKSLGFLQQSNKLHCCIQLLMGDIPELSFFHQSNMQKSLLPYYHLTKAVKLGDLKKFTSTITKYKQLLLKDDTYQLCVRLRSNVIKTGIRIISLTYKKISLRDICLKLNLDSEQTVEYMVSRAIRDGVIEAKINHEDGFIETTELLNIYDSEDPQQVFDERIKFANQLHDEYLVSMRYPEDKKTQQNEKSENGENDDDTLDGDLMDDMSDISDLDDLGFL

Row | Substance | listed as a hit [1] | listed as a hit [2] | listed as a hit [3]
1 | 26S proteasome complex subunit SEM1, O94742 | yes | yes | 
2 | Ubiquitin C-terminal hydrolase RPN11, P43588 |  |  | yes
3 | 26S proteasome regulatory subunit RPN3, P40016 |  | yes | yes
